PubChem BioAssay (NCATS)
Calls of active or inactive are those of the source. The call rests on the fitted dose curve.

Experiment: qHTS drug screen for cell cycle checkpoint inhibitors in PARPi-resistant BRCA-mutant ovarian cancer cell lines. (AID 1963452)
Settings: PEO1/OlaR viability, CellTiter-Glo luminescence, 96 h; for Z-AUC: stronger effect = lower value
Procedure, shortened: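 PEO1, PEO4 and PEO1/OlaR ovarian cancer cells, 600 per well, exposed 96 h at 37C to a dilution series. Viability read by CellTiter-Glo luminescence, normalized to DMSO and empty wells; activity summarized as Z-AUC.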

[1] = measured here: PEO1 parental Z-AUC
Potency means the concentration at half of the fitted maximal effect.

Compound | Z-AUC | Z-AUC [1] | Z-AUC (measured here: PEO4 Z-AUC) | Potency
CCC(C)(C)C(=O)O[C@H]1C[C@@H](C)C=C2C=C[C@H](C)[C@H](CC[C@@H]3C[C@@H](O)CC(=O)O3)[C@H]21 | 1.29 (inactive) | 1.6 | 2.06 | 
Nc1nccc(-c2ccc3noc(-c4ccc(Cl)cc4)c3c2)n1 | 0.305 (inactive) | 0.344 | 0.149 | 
CCn1cc(C(=O)O)c(=O)c2cc(F)c(N3CCNC(C)C3)c(F)c21 (stereo not drawn) | -0.481 (inactive) | -0.703 | -0.581 | 
CS(=O)(=O)c1ccc(C(=O)Nc2ccc(Cl)c(-c3ccccn3)c2)c(Cl)c1 | 0.211 (inactive) | -0.252 | -0.353 | 
COc1ccc(-c2ccc3c(N4CCOCC4)nc(N4C[C@@H](C)O[C@@H](C)C4)nc3n2)cc1CO | 1.56 (inactive) | 1.12 | 1.19 | 
CCCC(CCC)C(=O)O | 0.56 (inactive) | 0.704 | 0.624 | 
OCCC#Cc1nc(-c2ccc(F)cc2)c(-c2ccncc2)n1CCCc1ccccc1 | 1.23 (inactive) | 0.482 | 0.663 | 
CN(C)c1ccc(C2Nc3ccc4ccccc4c3C3=C2C(=O)CC(C)(C)C3)cc1Br (stereo not drawn) | -0.197 (inactive) | -0.276 | 0.333 | 
Cc1cccc(-c2nn(C(=S)Nc3ccccc3)cc2-c2ccnc3ccccc23)n1 | 0.884 (inactive) | 0.402 | 0.406 | 
C/C(=C\C(=O)Nc1ccccc1C(=O)O)c1ccc2ccccc2c1 | 0.258 (inactive) | 0.668 | 0.827 | 
CS(=O)(=O)Oc1ccc2c(NC(N)=O)c(C(=O)c3ccc(Cl)cc3Cl)oc2c1 | 1.2 (inactive) | 1.13 | 1.11 | 
COc1cc(Nc2ncc3c(n2)-c2ccc(Cl)cc2C(c2c(F)cccc2OC)=NC3)ccc1C(=O)O | -0.756 (inactive) | -0.991 | -1.47 | 
COc1ccccc1[C@H](c1cccc2ccccc12)[C@@](C)(C#N)C(=O)N1CCC(c2cccc(C(F)(F)F)c2)CC1 | 1.34 (inactive) | 1.15 | 1.29 | 
OC[C@H](Cc1ccccc1)Nc1nc(Oc2ccc3c(c2)CCC3)nc2c1ncn2Cc1ccc(-c2ccccc2)cc1 | 0.712 (inactive) | 0.249 | 0.323 | 
CCOc1ccn(-c2ccc(F)cc2)c(=O)c1C(=O)Nc1ccc(Oc2ccnc(N)c2Cl)c(F)c1 | -0.773 (inactive) | -0.706 | -0.86 | 
CNC(=O)c1ccc(C)c(-n2c(C)cc(OCc3ccc(F)cc3F)c(Br)c2=O)c1 | -0.231 (inactive) | -0.585 | -0.46 | 
CC1(C)CNc2cc(NC(=O)c3cccnc3NCc3ccncc3)ccc21 | 1.35 (inactive) | 0.457 | 0.272 | 
Cc1c(CCOc2ccc(C(=O)O)cc2)c2cc(Cl)ccc2n1C(c1ccccc1)c1ccccc1 | 0.749 (inactive) | 1.16 | 0.896 | 
CNC(=O)c1ccccc1Sc1ccc2c(/C=C/c3ccccn3)n[nH]c2c1 | 0.578 (inactive) | 0.269 | 0.241 | 
Cc1cnc(Nc2ccc(OCCN3CCCC3)cc2)nc1Nc1cccc(S(=O)(=O)NC(C)(C)C)c1 |  | -1.63 | -1.56 | 1950 nM (active)
Cc1ccc(-n2nc(C(C)(C)C)cc2NC(=O)Nc2ccc(OCCN3CCOCC3)c3ccccc23)cc1 | 0.154 (inactive) | 0.786 | 0.35 | 
